# HP1b chromo inh: inhibitors of HP1-beta chromodomain binding to methylated histone tails; P83916; AlphaScreen HP1-beta / biotin-H3K9me3 peptide binding; Potency, µM (series often up to 114 µM), inactives show at the highest dose activity change, negative = inhibition, usual class: inhibitors; hit rate 0.56% among 390,000; AID 540317; note: nearly all actives have a fitted effect of over 70% in size
#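 AlphaScreen: HP1-beta (50 nM) preformed 30 min with biotin-H3(1-18)K9me3 peptide (50 nM) in PBS pH 7.4, 0.01% Tween-20. Compound added for 30 min at RT, then streptavidin donor/nickel chelate acceptor beads (10 ug/mL) for 30 min.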
# G9a inh: inhibitors of human histone lysine methyltransferase G9a | Q96KQ7 | G9a H3K9 monomethylation, AlphaScreen, 2 h | Potency, µM (top dose mostly 102 µM), inactives show top-dose activity, negative = inhibition, most hits filed as inhibitors | hit rate 8.8% among 350,000 | AID 504332; note: % is set by controls: 0 for no effect and ±100 for the full control effect; nearly all actives have a fitted effect of over 75% in size
#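 Quantitative HTS format: methyltransferase activity on a biotin-tagged H3K9 peptide is measured by AlphaScreen, using a rabbit anti-monomethyl-H3K9 antibody with streptavidin donor and anti-IgG acceptor beads. Final levels are 20 nM enzyme, 500 nM peptide, 20 uM SAM; 2 h RT.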
# BAZ2B block: blocks human BAZ2B; Q9UIF8; AlphaScreen BAZ2B-H3K14Ac peptide displacement; Potency, µM (titrated, usually from 114 µM), without a hit: top-dose activity change, negative = inhibition, most hits filed as inhibitors; hit rate 4.4% among 360,000; note: % is set by controls: 0 for no effect and ±100 for the full control effect; nearly all actives have a fitted effect of over 60% in size
#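 AlphaScreen luminescence quantifies BAZ2B engagement of H3K14Ac peptide; the protein and biotinylated peptide are both at 50 nM final, buffer PBS pH 7.4 with 0.01% Tween-20, all steps at room temperature.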
# JMJD2A Tudor inh: inhibitors of human JMJD2A Tudor domain; O75164; AlphaScreen JMJD2A-Tudor / H3K4me3 peptide binding; Potency, µM (top dose mostly 114 µM), without a hit: top-dose activity change, negative = inhibition, most hits filed as inhibitors; hit rate 4.4% among 390,000; note: % is set by controls: 0 for no effect and ±100 for the full control effect; nearly all actives have a fitted effect of over 50% in size
# Sfp PPTase inh: inhibitors of Bacillus subtilis Sfp phosphopantetheinyl transferase. Q9F4F7. Biochemical Sfp PPTase activity, qHTS. Potency, µM, for the others: largest response in the series, negative = inhibition, hits mostly inhibitors. hit rate 3.5% among 310,000;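 note: the enzyme is Sfp with the accession as filed and its product quenches rhodamine fluorescence; 0% = enzyme reaction without inhibitor and -100% = no enzyme wells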
#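 Sfp 15 nM + cpd, 15 min RT; start w/ rhodamine-CoA 5 uM, BHQ-2-YbbR 12.5 uM (final); 50 mM Hepes pH 7.6, 10 mM MgCl2, 0.01% NP-40, 0.01% BSA; read 525/598 nm at 0 and 30 min.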
# L3MBTL1 inh: L3MBTL1 (human) inhibition. AlphaScreen L3MBTL1–H3K9me1 peptide binding. Q9Y468. Potency, µM (top dose mostly 57.1 µM), for inactives: top-dose activity, negative = inhibition, hits mostly inhibitors. hit rate 0.66% among 230,000; note: % is set by controls: 0 for no effect and ±100 for the full control effect; nearly all actives have a fitted effect of over 60% in size
# Target sequence (Q9Y468 whole entry, looked up): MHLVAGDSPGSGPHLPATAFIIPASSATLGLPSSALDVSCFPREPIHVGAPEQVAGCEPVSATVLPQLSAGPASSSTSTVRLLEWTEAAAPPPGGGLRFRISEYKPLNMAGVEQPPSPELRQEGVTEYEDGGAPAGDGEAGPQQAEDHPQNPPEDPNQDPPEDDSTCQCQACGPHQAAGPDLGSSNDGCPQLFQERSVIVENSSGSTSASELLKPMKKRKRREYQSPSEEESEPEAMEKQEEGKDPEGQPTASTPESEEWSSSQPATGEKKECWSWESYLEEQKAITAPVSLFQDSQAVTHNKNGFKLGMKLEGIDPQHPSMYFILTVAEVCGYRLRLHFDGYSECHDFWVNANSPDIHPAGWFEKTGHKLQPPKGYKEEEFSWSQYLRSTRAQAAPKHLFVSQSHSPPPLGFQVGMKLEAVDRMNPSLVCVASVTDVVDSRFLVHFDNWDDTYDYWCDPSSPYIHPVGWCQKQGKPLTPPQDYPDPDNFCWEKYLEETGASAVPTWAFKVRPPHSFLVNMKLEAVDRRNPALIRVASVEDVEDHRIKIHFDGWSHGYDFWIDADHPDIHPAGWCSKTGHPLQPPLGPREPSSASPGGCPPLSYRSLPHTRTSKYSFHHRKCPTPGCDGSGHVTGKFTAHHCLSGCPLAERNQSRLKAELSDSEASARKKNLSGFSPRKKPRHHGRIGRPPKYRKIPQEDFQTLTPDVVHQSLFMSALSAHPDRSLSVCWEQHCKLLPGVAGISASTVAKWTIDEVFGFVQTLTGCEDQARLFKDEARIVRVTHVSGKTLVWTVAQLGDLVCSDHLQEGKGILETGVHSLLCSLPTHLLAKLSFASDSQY
#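 AlphaScreen assay: L3MBTL1 (50 nM final) was preincubated 30 min at room temperature with biotinylated H3(1-15)K9me1 peptide (75 nM final), then 30 min with library compounds; streptavidin donor and nickel chelate acceptor beads (10 ug/mL final) added, 30 min dark.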
# Starred values were filed as active, the others as inactive; ? = inconclusive; . = no result given; [ ] = remark or other dose. The list is not random: actives were taken first. Their share in the collection is about 12%. Calls come from the whole dose curve; as a rule, active = well fitted curve in the direction sought with a large enough effect; inconclusive = small, poorly fitted or top-dose-only effect, or another doubt; inactive = no such curve, though single readings can be large; an effect the other way counts as inactive or inconclusive. Potency is the fitted concentration of half-maximal effect.
SMILES,HP1b chromo inh,G9a inh,BAZ2B block,JMJD2A Tudor inh,Sfp PPTase inh,L3MBTL1 inh
CCS(=O)(=O)N1CCN(Cc2ccncc2)CC1,50µM*,14µM*,35µM*,3.5µM*,-28%,3%
CCC1CCCCN1CC(O)COCc1cccc(OC)c1 (stereo not given),-8%,13%,-16%,-8%,6%,.
NC(=O)c1ccc(C[C@H](C(=O)O)N2C(=O)c3ccc(C(=O)O)cc3C2=O)cc1,.,-3%[12.7 µM],-5%,?,13%,10%
COC(=O)c1ccc(/C=N/Nc2nc(-c3ccc(C)cc3)cs2)cc1,32%,79µM*,-5%,-11%,-27%,11%
O=C(CSc1nc(=O)n(Cc2ccccn2)c2c1CCC2)Nc1ccccc1,25%,-5%[59 µM],1%,1%,.,.
CC1CCC2(CC1)NC(=O)N(CC(=O)NC(=O)Nc1ccc3c(c1)OCCO3)C2=O (stereo not given),12%,.,3%,-6%,16%,58%
Cc1cc(-c2c(C)[nH]n(-c3ccc(Cl)cc3)c2=O)n[nH]1,8%,1%,28µM*,?,25%,-28%
Cc1ccccc1-n1c(-c2csc3ccccc23)n[nH]c1=S,10%,2µM*,-38%,?,14%,-7%
CCOc1cc(/C=C2/C(=N)N3C(=NC2=O)SN=C3S(C)(=O)=O)ccc1OC(=O)c1ccco1,5%,6%[0.0925 µM],50µM*,?,-3%,.
COc1ccc(C(c2c(O)nc(SC)n(C)c2=O)c2c(O)nc(SC)n(C)c2=O)cc1O,47%,16µM*,-15%,-4%,50µM*,16%
CC(C)CN(C(=O)COC(=O)COc1ccc2c(c1)CCC2)c1c(N)n(Cc2ccccc2)c(=O)[nH]c1=O,0%,-8%,7%,-22%,.,-4%
O=C(Nc1nc(-c2ccccn2)cs1)c1cc(S(=O)(=O)N2CCOCC2)ccc1F,40%,?,22µM*,79µM*,.,?
CSc1nnc(NC(=O)c2nc(S(=O)(=O)Cc3cccc(C)c3)ncc2Cl)s1,22%[57 µM],4.5µM*,4%,?,-15%,.
COc1ccc(NC(=O)N/C=C/c2ccco2)cc1,-17%,10µM*,?,?,50µM*,?
CC(C)N(Cc1ccccc1)C(=O)CN1C(=O)NC2(CCCC2)C1=O,42%,-4%[59 µM],4%,7%,.,7%
O=C1CC(N2CCC(c3nc4ccccc4[nH]3)CC2)C(=O)N1c1ccccc1F (stereo not given),-4%,35µM*,-22%,-19%,8%,4%[11.4 µM]
COc1ccc(OC)c(NCc2cccn2-c2nnc(N3CCC(C)CC3)s2)c1,?,7.9µM*,-32%,?,.,.
O=C(CSc1n[nH]c(-c2ccncc2)n1)Nc1ccccc1C(F)(F)F,4%,25µM*,5%,-34%,-14%,.
O=c1c2ccccc2c(C=Nc2ccc(S(=O)(=O)N3CCCCC3)cc2)c(O)n1-c1ccc(Cl)cn1,29%,34%[59 µM],-1%,-18%,-10%,31%
O=C(Nc1ccc(-n2nncc2-c2ccccc2)cc1)c1cccc(F)c1,28%,9%[59 µM],-18%,-15%,.,.
CC12CCC(=O)N1C(C(=O)NCc1ccccc1Cl)CS2 (stereo not given),35%,-2%[0.501 µM],-3%,-3%,.,4%
CCCCn1c(N)c(N(CC(C)C)C(=O)c2cc(-c3ccncc3)nc3ccccc23)c(=O)[nH]c1=O,13%,56µM*,2%,-17%,.,-17%
CCOC(=O)n1c(=O)n(C)c2ccc(Cl)cc21,55%,24%,6%,5%,0%,?
Cn1c(=O)c2[nH]c(SCc3cccnc3)nc2n(C)c1=S,10%[57 µM],.,.,-6%,.,.
CC[C@@H](C)[C@H]1O[C@]2(CC[C@@H]1C)C[C@@H]1C[C@H](C/C=C(/C)[C@H](O[C@@H]3C[C@H](OC)[C@H](O[C@@H]4C[C@H](OC)[C@@H](O)[C@H](C)O4)[C@H](C)O3)[C@@H](C)/C=C\C=C3CO[C@@H]4[C@H](O)C(C)=C[C@@H](C(=O)O1)[C@]34O)O2 (tested in a mixture with another compound),.,.,.,.,-7%,.
SMILES,HP1b chromo inh,G9a inh,BAZ2B block,JMJD2A Tudor inh,Sfp PPTase inh,L3MBTL1 inh
CC(=O)Nc1nc2n(n1)C(c1ccc(F)cc1)C=C(c1ccc(Cl)cc1)N2 (stereo not given),63%,?,?,-6%,.,.
c1ccc2c(c1)CC(N1CCN(c3cccc4c3OCCO4)CC1)C2,.,70%[12.7 µM],.,.,-8%,.
CCN1CCN(CCn2c(=S)[nH]c3cc4c(cc3c2=O)OCO4)CC1,22%,-1%[12.7 µM],4%,?,-6%,.
CC(C)C(=O)NC(c1ccccc1)c1cc([N+](=O)[O-])c2cccnc2c1O (stereo not given),-9%,?,5.6µM*,?,-17%,10µM*
O=C(OCC(F)(F)F)[C@H](O)[C@@H](O)C(=O)OCC(F)(F)F,.,.,.,.,-2%,.
C=CCn1c(-c2ccccc2)n[nH]c1=S,-12%,61%[59 µM],46%,?,5µM*,36%
CC#CC(=O)Nc1cc2c(Nc3ccc(F)c(Cl)c3)ncnc2cn1,.,.,.,.,-2%,.
CCN(CC(=O)Nc1ccccc1OC)C(=O)CC1CCCC1,41%,.,.,-5%,.,-7%
O=C(Nc1c2c(nn1-c1ccccc1)CS(=O)(=O)C2)c1ccccc1Br,27%,23%,-4%,-3%,10%,.
Nc1ccccc1NC(=O)CCn1c(=S)[nH]c2ccccc2c1=O,55%,45µM*,-5%,-6%,11%,.
O=C(c1ccco1)N1CCN(c2ccc(N3CCCCC3)nn2)CC1,46%,0%[0.501 µM],0%,-4%,.,-1%
COc1ccc(S(=O)(=O)N2CCCC(C(=O)NCCN3CCOCC3)C2)cc1C (stereo not given),-3%,37%,7%,-18%,8%,.
O=C(CSc1n[nH]c(-c2ccco2)n1)Nc1sc2c(c1C(=O)Nc1ccccc1)CCCC2,20%,?,-31%,-23%,35µM*,26%[11.4 µM]
CCc1nc2cccnc2n1-c1ccc(CC(=O)Nc2cccc(C)c2C)cc1,15%,?,-12%,-14%,.,.
Brc1ccc(-c2csc(NNC3=NCCCCC3)n2)cc1,-22%,13µM*,35µM*,?,50µM*,-20%
O=C(NCC(c1cccs1)N1CCOCC1)c1ccccc1NS(=O)(=O)c1ccc(Cl)c([N+](=O)[O-])c1 (stereo not given),19%,45µM*,-32%,-32%,20%,0%
CC(C)C[C@H](NC(=O)c1[nH]cnc1C(=O)N[C@@H](Cc1ccccc1)C(=O)OCc1ccccc1)C(=O)OCc1ccccc1,36%,.,-2%,?,17%,30%
O=C(Nc1cccc(-c2nnc(-c3ccco3)o2)c1)c1ccccc1,19%,8%,-4%,-8%,21%,-1%

# Source: PubChem BioAssay (National Center for Advancing Translational Sciences (NCATS))
